The record followed here is PubChem BioAssay (NCI).

Among the test systems are HCT-15 colon; HT29 colon; SNB-19 CNS; U251 CNS; PC-3 prostate; SK-MEL-5 melanoma; UACC-62 melanoma; LOX IMVI melanoma; SK-MEL-28 melanoma; SK-MEL-2 melanoma; EKVX NSCLC; SN12C renal; UO-31 renal; TK-10 renal; ACHN renal; CAKI-1 renal; HL-60(TB) leukemia; CCRF-CEM leukemia; SNB-75 CNS; A498 renal.
Experiment in all cases: NCI-60 one-dose screen, 48 h (100 = growth as untreated, 0 = no growth, -100 = all killed)
What all share (conditions): 10 µM unless noted

“And” between values parts separate entries of the source, which are not always exact repeats. Equal entries are not always repeated. Compounds without any hit were thinned out: in the full panel of roughly 83,000, 20% have a hit.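 Cell lines were cultured in 96-well plates, exposed to a single compound concentration, and assessed for percent growth 48 hours later.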 A number with no mark means an inactive call. The source made the active and inactive calls. How the source made its calls: active means growth percent below 10; inactive means the rest.

Regarding `C[C@H](O)CCC(=O)c1ccoc1`, the growth is 110% in the experiment with HCT-15 colon; 106% with HT29 colon; 100% in the experiment with SNB-19 CNS; 102% in the experiment with U251 CNS; 95.7% in the experiment with PC-3 prostate; 99.9% in the experiment on SK-MEL-5 melanoma. The growth in the experiment on UACC-62 melanoma is 96%; in the experiment on LOX IMVI melanoma, 95.5%; with SK-MEL-28 melanoma, 115%; in the experiment on SK-MEL-2 melanoma it was 110%; with EKVX NSCLC, 104%; in the experiment with SN12C renal, 96.9%. For the same compound, the growth is 98.9% in the experiment with UO-31 renal; 103% with TK-10 renal; 114% with ACHN renal; 101% in the experiment on CAKI-1 renal; 99.4% in the experiment with HL-60(TB) leukemia; 98.1% with CCRF-CEM leukemia.

For the compound `Cc1ccc(C(=O)O[C@H](C(=O)O)[C@H](OC(=O)c2ccc(C)cc2)C(=O)O)cc1`, the growth was 101% in the experiment with HCT-15 colon; 98% in the experiment on HT29 colon; 103% in the experiment with SNB-75 CNS; 97.8% in the experiment on U251 CNS; 101% with PC-3 prostate; 105% in the experiment with SK-MEL-5 melanoma. The growth in the experiment with UACC-62 melanoma is 104%; in the experiment with LOX IMVI melanoma, 97%; with SK-MEL-28 melanoma it was 109%; with SN12C renal, 102%; in the experiment on TK-10 renal it was 105%; in the experiment on ACHN renal, 106%. The growth in the experiment with CAKI-1 renal was 102%; in the experiment on A498 renal, 120%; in the experiment on HL-60(TB) leukemia, 95.4%; with CCRF-CEM leukemia it was 105%.

As for `COc1ccc(N(CC(=O)NCCC[Te]c2ccccc2)C(=O)c2ccccc2)cc1`, the growth in the experiment on HT29 colon was -25.5% (active); in the experiment on SNB-75 CNS, 69.5%; in the experiment on SNB-19 CNS, 36.2%; in the experiment on U251 CNS, 14.4%; in the experiment on PC-3 prostate, 7.26% (active); with SK-MEL-5 melanoma it was 55.2%. Also, the growth in the experiment on UACC-62 melanoma was 84.1%; in the experiment with LOX IMVI melanoma, 32.8%; with SK-MEL-28 melanoma it was 145%; with SK-MEL-2 melanoma, 101%; in the experiment with EKVX NSCLC, 2.14% (active); in the experiment on SN12C renal, 19.9%. In addition, the growth was 12.9% in the experiment with UO-31 renal; 97.7% with TK-10 renal; 87.7% with ACHN renal; 84.9% with CAKI-1 renal; 16.1% in the experiment with A498 renal; 36.9% in the experiment with HL-60(TB) leukemia. Moreover, in the experiment on CCRF-CEM leukemia, the growth is 15.1%.

Consider `CCCCS(=O)(=O)Cl`, for which the growth with HT29 colon was 113%; in the experiment with SNB-75 CNS it was 93.5%; in the experiment with SNB-19 CNS, 110%; in the experiment with U251 CNS, 105%; in the experiment on PC-3 prostate, 89.6%; with SK-MEL-5 melanoma, 98.2%. The growth in the experiment on UACC-62 melanoma is 106%; in the experiment with LOX IMVI melanoma, 99.9%; in the experiment with SK-MEL-28 melanoma it was 107%; in the experiment on SK-MEL-2 melanoma it was 106%; with EKVX NSCLC, 94.8%; with SN12C renal, 104%. The growth in the experiment on UO-31 renal is 100%; with TK-10 renal it was 103%; with CAKI-1 renal, 100%; in the experiment with A498 renal it was 97.9%; in the experiment with CCRF-CEM leukemia, 103%.

As to `CC1(C)CN=C(NN=C(/C=C/c2ccc(C(F)(F)F)cc2)/C=C/c2ccc(C(F)(F)F)cc2)NC1`, the growth is -72% (active) in the experiment with HCT-15 colon; -83.2% (active) with HT29 colon; -88.6% (active) with SNB-75 CNS; 24.7% in the experiment on PC-3 prostate; -83.8% (active) with UACC-62 melanoma; -90.9% (active) in the experiment with SK-MEL-28 melanoma. Further, the growth in the experiment with UO-31 renal was 8.51% (active); in the experiment on TK-10 renal, -17.9% (active); in the experiment on CAKI-1 renal, -76.9% (active); in the experiment with A498 renal, 2.54% (active); with HL-60(TB) leukemia, -59.7% (active); in the experiment with CCRF-CEM leukemia, -24.9% (active).

Take `CCC1(CCSC#N)C(=O)NC(=O)NC1=O`: the growth was 99.6% in the experiment with HCT-15 colon; 100% in the experiment on HT29 colon; 97.1% in the experiment with SNB-75 CNS; 93.9% in the experiment on U251 CNS; 92.5% in the experiment on PC-3 prostate; 100% in the experiment with SK-MEL-5 melanoma. Further, the growth in the experiment with UACC-62 melanoma was 104%; in the experiment with LOX IMVI melanoma, 101%; with SK-MEL-28 melanoma, 110%; in the experiment on SK-MEL-2 melanoma, 109%; in the experiment with EKVX NSCLC, 93.2%; in the experiment with SN12C renal, 104%. In addition, the growth was 86.5% in the experiment on TK-10 renal; 106% in the experiment on ACHN renal; 98.7% in the experiment on CAKI-1 renal; 90.9% in the experiment on A498 renal; 98.3% in the experiment with HL-60(TB) leukemia; 103% in the experiment on CCRF-CEM leukemia.

As to `CC1=C2[C@H]3OC(=O)[C@@H](C)[C@@H]3CC[C@@]2(C)C=CC1=O`, the growth in the experiment on HT29 colon is 118%; in the experiment with SNB-75 CNS, 88.3%; with SNB-19 CNS, 110%; in the experiment on U251 CNS, 101%; in the experiment with PC-3 prostate it was 50.5%; in the experiment on SK-MEL-5 melanoma, 112%. Further, the growth with UACC-62 melanoma is 93%; in the experiment on LOX IMVI melanoma, 99.1%; in the experiment with SK-MEL-28 melanoma, 122%; in the experiment on SK-MEL-2 melanoma, -0.59% (active); in the experiment with EKVX NSCLC it was 121%; with SN12C renal it was 100%. Moreover, the growth is 99.2% in the experiment on UO-31 renal; 107% in the experiment on TK-10 renal; 95.7% in the experiment with ACHN renal; 112% in the experiment with CAKI-1 renal; 125% with A498 renal; 87.3% in the experiment with HL-60(TB) leukemia. Besides, in the experiment on CCRF-CEM leukemia, the growth is 94.6%.

Regarding `O=c1[nH]c(=O)[nH]c(=O)[nH]1`, the growth in the experiment on HT29 colon was 115%; in the experiment on SNB-75 CNS it was 103%; in the experiment with SNB-19 CNS, 98.1%; with U251 CNS, 132%; in the experiment on PC-3 prostate, 148%; in the experiment with SK-MEL-5 melanoma it was 107%. Further, the growth is 113% in the experiment on UACC-62 melanoma; 129% with LOX IMVI melanoma; 135% in the experiment with SK-MEL-28 melanoma; 66.7% with SK-MEL-2 melanoma; 110% in the experiment on EKVX NSCLC; 120% in the experiment on SN12C renal. Also, the growth was 140% in the experiment with TK-10 renal, 161% with ACHN renal, 92.7% in the experiment with CAKI-1 renal and 88.8% with HL-60(TB) leukemia.

On to `CCOC(=O)C1C(c2ccco2)C2(C#N)C(=N)OC1(C)C2(C#N)C#N` (configuration not stated), for which the growth in the experiment with UACC-62 melanoma is 62% [100 µM] and 20.8% [100 µM]; in the experiment on TK-10 renal, 83.8% [100 µM] and 19.2% [100 µM].

For the compound `C=C1C(=O)OC2/C=C(\C)CC/C=C(/C)CC(OC(=O)/C(=C/CO)CO)C12` (configuration not stated), the growth in the experiment with UACC-62 melanoma was -89.6% [100 µM] (active) and -100% [100 µM] (active); with TK-10 renal, -78.7% [100 µM] (active) and -88.5% [100 µM] (active).

In the case of `OC[C@@H](O)[C@@H](O)CO`, in the experiment with HL-60(TB) leukemia, the growth is 92.4%.

With `CC[C@H](C)[C@H](NC(=O)[C@H]1CCCCN1C)C(=O)N(C)[C@H](C(=O)NC12CC(C(=O)N[C@@H](Cc3ccccc3)C[C@H](C)C(=O)OC)(C1)C2)C(C)C`, the growth with HT29 colon is 87.3%; in the experiment on SNB-75 CNS, 92.7%; in the experiment on SNB-19 CNS, 100%; in the experiment on U251 CNS, 96.7%; in the experiment on PC-3 prostate, 100%; in the experiment with SK-MEL-5 melanoma it was 101%. The growth in the experiment with UACC-62 melanoma is 102%; with LOX IMVI melanoma, 92.1%; in the experiment with SK-MEL-28 melanoma it was 110%; in the experiment on EKVX NSCLC, 102%; in the experiment with UO-31 renal, 95.1%; in the experiment on TK-10 renal it was 98.4%. The growth with ACHN renal was 106%; in the experiment with CAKI-1 renal, 95.9%; in the experiment with A498 renal, 112%; in the experiment on HL-60(TB) leukemia it was 114%; with CCRF-CEM leukemia, 103%.
